Results as given in PubChem BioAssay AID1159580 (chemical genetic matrix, 2015).
About 2,000 (36%) of roughly 5,500 compounds were called active. Roughly 18% stayed inconclusive and do not appear here. Some of the results follow. A number with no mark means an inactive call. Cut-off read from the data, not from the text of the source: active = normalized growth mostly below about 0.91 (no sharp cut-off); inconclusive = no clear call, values can overlap the other calls; inactive = mostly above about 0.92.

Assay: chemical genetic growth profiling, strain panel (AID 1159580);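 note: tested at 20 µM; growth read once vehicle control cultures reached saturation at 30 °C; 1 = growth at the plate median or of vehicle wells; lower values mean less growth of the strain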
Details: S. cerevisiae deletion strains, growth OD
[1] = locus YAR019C, strain CDC15, active compounds read low
[2] = locus YBL105C, strain PKC1, active compounds read low
[3] = locus YBR135W, strain CKS1, active compounds read low
[4] = locus YBR136W, strain MEC1, active compounds read low
[5] = locus YBR160W, strain CDC28, active compounds read low
[6] = locus YDL017W, strain CDC7, active compounds read low
[7] = locus YDL028C, strain MPS1, active compounds read low
[8] = locus YDL101C, strain DUN1, active compounds read low
[9] = locus YDL108W, strain KIN28, active compounds read low
[10] = locus YDL132W, strain cdc53, active compounds read low
[11] = locus YDL214C, strain PRR2, active compounds read low
[12] = locus YDR052C, strain DBF4, active compounds read low
[13] = locus YDR054C, strain cdc34, active compounds read low
[14] = locus YDR226W, strain ADK1, active compounds read low
[15] = locus YDR477W, strain SNF1, active compounds read low
[16] = locus YER123W, strain YCK3, active compounds read low
[17] = locus YER133W, strain GLC7, active compounds read low
[18] = locus YFL009W, strain cdc4, active compounds read low
[19] = locus YFL029C, strain CAK1, active compounds read low
[20] = locus YFR003C, strain YPI1, active compounds read low
[21] = locus YFR019W, strain FAB1, active compounds read low
[22] = locus YFR028C, strain CDC14, active compounds read low
[23] = locus YGR040W, strain KSS1, active compounds read low
[24] = locus YGR052W, strain FMP48, active compounds read low
[25] = locus YGR092W, strain DBF2, active compounds read low
[26] = locus YHR030C, strain SLT2, active compounds read low
[27] = locus YHR079C, strain IRE1, active compounds read low
[28] = locus YHR082C, strain KSP1, active compounds read low
[29] = locus YHR205W, strain SCH9, active compounds read low
[30] = locus YIL147C, strain SLN1, active compounds read low
[31] = locus YJL095W, strain BCK1, active compounds read low
[32] = locus YJL128C, strain PBS2, active compounds read low
[33] = locus YJL157C, strain FAR1, active compounds read low
[34] = locus YJR016C, strain ILV3, active compounds read low
[35] = locus YJR066W, strain TOR1 (second series), active compounds read low
[36] = locus YJR066W, strain TOR1, active compounds read low
[37] = locus YKL048C, strain ELM1, active compounds read low
[38] = locus YKL067W, strain YNK1, active compounds read low
[39] = locus YKL101W, strain HSL1, active compounds read low
[40] = locus YKL193C, strain SDS22, active compounds read low
[41] = locus YKL203C, strain TOR2, active compounds read low
[42] = locus YLR113W, strain HOG1, active compounds read low
[43] = locus YLR133W, strain CKI1, active compounds read low
[44] = locus YLR403W, strain SFP1, active compounds read low
[45] = locus YML070W, strain DAK1, active compounds read low
[46] = locus YMR001C, strain CDC5, active compounds read low
[47] = locus YMR205C, strain PFK2 (second series), active compounds read low
[48] = locus YMR277W, strain FCP1, active compounds read low
[49] = locus YNL006W, strain LST8, active compounds read low
[50] = locus YNL020C, strain ARK1, active compounds read low
[51] = locus YNL161W, strain CBK1, active compounds read low
[52] = locus YNL183C, strain NPR1, active compounds read low
[53] = locus YNL207W, strain RIO2, active compounds read low
[54] = locus YNL222W, strain SSU72, active compounds read low
[55] = locus YNL307C, strain MCK1 (second series), active compounds read low
[56] = locus YOL078W, strain AVO1, active compounds read low
[57] = locus YOL136C, strain PFK27, active compounds read low
[58] = locus YOR061W, strain CKA2, active compounds read low
[59] = locus YOR119C, strain RIO1, active compounds read low
[60] = locus YOR231W, strain MKK1, active compounds read low
[61] = locus YOR329C, strain SCD5, active compounds read low
[62] = locus YPL031C, strain PHO85, active compounds read low
[63] = locus YPL153C, strain RAD53, active compounds read low
[64] = locus YPL204W, strain HRR25, active compounds read low
[65] = locus YPL209C, strain IPL1, active compounds read low
[66] = locus YPL256C, strain CLN2, active compounds read low
[67] = locus YPR025C, strain CCL1, active compounds read low
[68] = locus YPR106W, strain ISR1, active compounds read low
[69] = locus YPR111W, strain DBF20, active compounds read low
[70] = strain NNK1, active compounds read low
[71] = strain TSCII, active compounds read low

What does the source list for `N/C(=N/OC(=O)Nc1cccc(C(F)(F)F)c1)c1ccc(OC(F)(F)F)cc1`?
normalized growth [1]: 0.983; normalized growth [2]: 1; normalized growth [3]: 0.979; normalized growth [4]: 0.985; normalized growth [5]: 0.969; normalized growth [6]: 0.995; normalized growth [7]: 0.972; normalized growth [8]: 0.989; normalized growth [9]: 0.975; normalized growth [10]: 0.979; normalized growth [11]: 0.895; normalized growth [12]: 0.998; normalized growth [13]: 0.971; normalized growth [14]: 0.971; normalized growth [15]: 0.822; normalized growth [16]: 0.524 (active); normalized growth [17]: 0.893; normalized growth [18]: 0.953; normalized growth [19]: 0.981; normalized growth [20]: 0.994; normalized growth [21]: 0.745 (active); normalized growth [22]: 0.976; normalized growth [23]: 0.837; normalized growth [24]: 0.551 (active); normalized growth [25]: 0.616; normalized growth [26]: 0.21 (active); normalized growth [27]: 0.306 (active); normalized growth [28]: 0.496 (active); normalized growth [29]: 0.882; normalized growth [30]: 0.988; normalized growth [31]: 0.287 (active); normalized growth [32]: 0.93; normalized growth [33]: 0.905; normalized growth [34]: 0.988; normalized growth [35]: 0.731; normalized growth [36]: 0.555; normalized growth [37]: 0.874; normalized growth [38]: 0.883; normalized growth [39]: 0.743; normalized growth [40]: 0.985; normalized growth [41]: 0.895; normalized growth [42]: 0.361 (active); normalized growth [43]: 0.887; normalized growth [44]: 0.914; normalized growth [45]: 0.716; normalized growth [46]: 0.983; normalized growth [47]: 0.906; normalized growth [48]: 0.97; normalized growth [49]: 0.977; normalized growth [50]: 0.794; normalized growth [51]: 0.996; normalized growth [52]: 0.53 (active); normalized growth [53]: 0.995; normalized growth [54]: 0.973; normalized growth [55]: 0.814; normalized growth [56]: 0.983; normalized growth [57]: 0.821; normalized growth [58]: 0.883; normalized growth [59]: 0.869; normalized growth [60]: 0.269 (active); normalized growth [61]: 0.993; normalized growth [62]: 0.749; normalized growth [63]: 0.485 (active); normalized growth [64]: 0.684; normalized growth [65]: 0.992; normalized growth [66]: 0.456 (active); normalized growth [67]: 0.99; normalized growth [68]: 0.976; normalized growth [69]: 0.946; normalized growth [70]: 0.98; normalized growth [71]: 0.986

Which normalized growth [1] does the source give for `CC1(C)C=Cc2cc(/C(N)=N\OC(=O)Nc3cccc(C(F)(F)F)c3)ccc2O1` here?
The normalized growth was 0.981.

What about the normalized growth [2] of the same molecule?
Its normalized growth is 0.982.

And the normalized growth [3]?
Its normalized growth is 0.969.

What about the normalized growth [4] of the same molecule?
Its normalized growth is 0.972.

And the normalized growth [5]?
Its normalized growth is 0.977.

What about the normalized growth [6] of the same molecule?
The normalized growth was 0.987.

And the normalized growth [7]?
Its normalized growth is 0.977.

What about the normalized growth [8] of the same molecule?
Its normalized growth is 0.988.

And the normalized growth [9]?
The normalized growth was 0.977.

And the normalized growth [10]?
The normalized growth was 0.977.

And the normalized growth [11]?
Its normalized growth is 0.947.

What about the normalized growth [12] of the same molecule?
The normalized growth was 0.989.

And the normalized growth [13]?
Its normalized growth is 0.97.

And the normalized growth [14]?
Its normalized growth is 0.976.

And the normalized growth [15]?
The normalized growth was 0.967.

And the normalized growth [16]?
The normalized growth was 0.866.

What about the normalized growth [17] of the same molecule?
Its normalized growth is 0.947.

And the normalized growth [18]?
The normalized growth was 0.976.

And the normalized growth [19]?
Its normalized growth is 0.982.

And the normalized growth [20]?
The normalized growth was 0.984.

And the normalized growth [21]?
Its normalized growth is 0.883.

What about the normalized growth [22] of the same molecule?
Its normalized growth is 0.978.

What about the normalized growth [23] of the same molecule?
The normalized growth was 0.968.

And the normalized growth [24]?
Its normalized growth is 0.99.

What about the normalized growth [25] of the same molecule?
The normalized growth was 0.854.

What about the normalized growth [26] of the same molecule?
Its normalized growth is 0.426 (active).

And the normalized growth [27]?
The normalized growth was 0.825.

What about the normalized growth [28] of the same molecule?
The normalized growth was 0.917.

And the normalized growth [29]?
Its normalized growth is 0.912.

What about the normalized growth [30] of the same molecule?
The normalized growth was 0.98.

And the normalized growth [31]?
The normalized growth was 0.726.

And the normalized growth [32]?
The normalized growth was 0.967.

And the normalized growth [33]?
The normalized growth was 0.96.

And the normalized growth [34]?
The normalized growth was 0.975.

What about the normalized growth [35] of the same molecule?
The normalized growth was 0.832.

And the normalized growth [36]?
The normalized growth was 0.827.

And the normalized growth [37]?
Its normalized growth is 0.934.

What about the normalized growth [38] of the same molecule?
The normalized growth was 0.933.

What about the normalized growth [39] of the same molecule?
The normalized growth was 0.934.

What about the normalized growth [40] of the same molecule?
Its normalized growth is 0.979.

And the normalized growth [41]?
The normalized growth was 0.991.

And the normalized growth [42]?
Its normalized growth is 0.832 (active).

What about the normalized growth [43] of the same molecule?
Its normalized growth is 0.937.

What about the normalized growth [44] of the same molecule?
Its normalized growth is 0.949.

What about the normalized growth [45] of the same molecule?
The normalized growth was 0.887.

And the normalized growth [46]?
Its normalized growth is 0.98.

What about the normalized growth [47] of the same molecule?
Its normalized growth is 0.93.

What about the normalized growth [48] of the same molecule?
Its normalized growth is 0.987.

And the normalized growth [49]?
The normalized growth was 0.985.

What about the normalized growth [50] of the same molecule?
The normalized growth was 0.924.

And the normalized growth [51]?
Its normalized growth is 0.984.

And the normalized growth [52]?
Its normalized growth is 0.801.

And the normalized growth [53]?
The normalized growth was 0.984.

What about the normalized growth [54] of the same molecule?
Its normalized growth is 0.981.

What about the normalized growth [55] of the same molecule?
The normalized growth was 0.931.

And the normalized growth [56]?
Its normalized growth is 0.976.

What about the normalized growth [57] of the same molecule?
The normalized growth was 0.903.

What about the normalized growth [58] of the same molecule?
Its normalized growth is 0.945.

And the normalized growth [59]?
Its normalized growth is 1.04.

What about the normalized growth [60] of the same molecule?
Its normalized growth is 0.823.

What about the normalized growth [61] of the same molecule?
The normalized growth was 0.988.

What about the normalized growth [62] of the same molecule?
The normalized growth was 0.935.

And the normalized growth [63]?
The normalized growth was 0.871.

And the normalized growth [64]?
The normalized growth was 0.903.

And the normalized growth [65]?
The normalized growth was 0.98.

And the normalized growth [66]?
Its normalized growth is 0.831 (active).

And the normalized growth [67]?
Its normalized growth is 0.978.

And the normalized growth [68]?
The normalized growth was 0.981.

What about the normalized growth [69] of the same molecule?
The normalized growth was 0.963.

What about the normalized growth [70] of the same molecule?
Its normalized growth is 0.993.

And the normalized growth [71]?
The normalized growth was 0.979.
